Laboratory results from the supplement of paper PMC8728848.
The full list was thinned out, with the strongest signals kept by preference.

What was measured:
Experiment in all cases: glycan array binding signal (z-score within array); higher = stronger binding
Settings in all cases: glycan notation: IUPAC condensed, linker removed
[1] = target: Fuc(a1-2)Gal(b1-4)GlcNAc(b1-2)Man(a1-3)[Fuc(a1-2)Gal(b1-4)GlcNAc(b1-2)Man(a1-6)]Man(b1-4)GlcNAc(b1-4)[Fuc(a1-6)]GlcNAc
How it was run: (§1)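 The binding signal is a Z-score computed within each array. Data were drawn from 3228 arrays in the Consortium for Functional Glycomics database, restricted to those with a known protein sequence. Scores were averaged over arrays of the same protein sequence at different concentrations or buffers, and over linkers, and negative values can be taken as non-binding.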

[2] = target: Fuc(a1-2)Gal(b1-4)[Fuc(a1-3)]GlcNAc(b1-3)GalNAc
How it was run: as §1

[3] = target: Fuc(a1-2)Gal6S(b1-4)GlcNAc
How it was run: as §1

[4] = target: Fuc(a1-2)[Gal(a1-3)]Gal(b1-3)GlcNAc(b1-2)Man(a1-3)[Fuc(a1-2)[Gal(a1-3)]Gal(b1-3)GlcNAc(b1-2)Man(a1-6)]Man(b1-4)GlcNAc(b1-4)[Fuc(a1-6)]GlcNAc
How it was run: as §1

[5] = target: Fuc(a1-2)[Gal(a1-3)]Gal(b1-4)[Fuc(a1-3)]GlcNAc(b1-3)GalNAc
How it was run: as §1

[6] = target: Fuc(a1-2)[GalNAc(a1-3)]Gal(b1-4)GlcNAc(b1-3)Gal(b1-4)GlcNAc
How it was run: as §1

Gal(a1-2)Gal = target: Gal(a1-2)Gal
How it was run: as §1

Gal(b1-2)Gal = target: Gal(b1-2)Gal
How it was run: as §1

[7] = target: Gal(b1-3)GalNAc(a1-3)[Fuc(a1-2)]Gal(b1-4)Glc
How it was run: as §1

[8] = target: Gal(b1-3)GlcNAc(b1-3)Gal(b1-4)Glc
How it was run: as §1

[9] = target: Gal(b1-3)GlcNAc(b1-3)GalNAc
How it was run: as §1

[10] = target: Gal(b1-3)[Fuc(a1-4)]GlcNAc(b1-2)Man(a1-3)[Gal(b1-3)[Fuc(a1-4)]GlcNAc(b1-2)Man(a1-6)]Man(b1-4)GlcNAc(b1-4)[Fuc(a1-6)]GlcNAc
How it was run: as §1

[11] = target: Gal(b1-3)[Fuc(a1-4)]GlcNAc(b1-3)Gal(b1-3)[Fuc(a1-4)]GlcNAc
How it was run: as §1

Gal(b1-4)Gal = target: Gal(b1-4)Gal
How it was run: as §1

[12] = target: Gal(b1-4)GlcNAc(b1-6)Gal(b1-4)GlcNAc
How it was run: as §1

Gal3S(b1-4)Glc6S = target: Gal3S(b1-4)Glc6S
How it was run: as §1

[13] = target: Gal3S(b1-4)[Fuc(a1-3)]Glc6S
How it was run: as §1

[14] = target: GalNAc(a1-3)Fuc(a1-2)Gal(b1-4)GlcNAc(b1-3)[GalNAc(a1-3)Fuc(a1-2)Gal(b1-4)GlcNAc(b1-6)]GalNAc
How it was run: as §1

GalNAc(b1-3)Gal = target: GalNAc(b1-3)Gal
How it was run: as §1

[15] = target: GalNAc(b1-4)GlcNAc(b1-2)Man(a1-3)[GalNAc(b1-4)GlcNAc(b1-2)Man(a1-6)]Man(b1-4)GlcNAc(b1-4)GlcNAc
How it was run: as §1

Glc(a1-4)Glc = target: Glc(a1-4)Glc
How it was run: as §1

GlcA(b1-3)Gal = target: GlcA(b1-3)Gal
How it was run: as §1

[16] = target: GlcNAc(a1-4)Gal(b1-4)GlcNAc(b1-3)Gal(b1-4)GlcNAc
How it was run: as §1

[17] = target: GlcNAc(a1-4)Gal(b1-4)GlcNAc(b1-3)Gal(b1-4)GlcNAc(b1-3)Gal(b1-4)GlcNAc
How it was run: as §1

[18] = target: GlcNAc(a1-4)Gal(b1-4)GlcNAc(b1-3)Gal(b1-4)[Fuc(a1-3)]GlcNAc(b1-3)Gal(b1-4)[Fuc(a1-3)]GlcNAc
How it was run: as §1

[19] = target: GlcNAc(b1-4)Gal(b1-4)GlcNAc
How it was run: as §1

[20] = target: Kdn(a2-3)Gal(b1-4)[Fuc(a1-3)]GlcNAc
How it was run: as §1

[21] = target: Man(a1-2)Man(a1-3)[Man(a1-2)Man(a1-6)]Man(a1-6)[Man(a1-2)Man(a1-2)Man(a1-3)]Man
How it was run: as §1

[22] = target: Man(a1-2)Man(a1-3)[Man(a1-6)]Man(a1-6)[Man(a1-2)Man(a1-3)]Man(b1-4)GlcNAc(b1-4)GlcNAc
How it was run: as §1

Man(a1-3)[Man(a1-6)]Man = target: Man(a1-3)[Man(a1-6)]Man
How it was run: as §1

Neu5Ac(a2-3)Gal = target: Neu5Ac(a2-3)Gal
How it was run: as §1

[23] = target: Neu5Ac(a2-3)Gal(b1-3)GalNAc6S
How it was run: as §1

[24] = target: Neu5Ac(a2-3)Gal(b1-4)GlcNAc(b1-2)Man(a1-3)[GlcNAc(b1-2)Man(b1-4)GlcNAc(b1-2)Man(a1-6)]Man(b1-4)GlcNAc(b1-4)GlcNAc
How it was run: as §1

[25] = target: Neu5Ac(a2-3)Gal6S(b1-4)GlcNAc
How it was run: as §1

[26] = target: Neu5Ac(a2-6)Gal(b1-4)GlcNAc(b1-2)Man(a1-3)[GlcNAc(b1-2)Man(a1-6)]Man(b1-4)GlcNAc(b1-4)GlcNAc
How it was run: as §1

[27] = target: Neu5Ac(a2-6)Gal(b1-4)GlcNAc(b1-2)Man(a1-3)[Man(a1-6)]Man(b1-4)GlcNAc(b1-4)GlcNAc
How it was run: as §1

[28] = target: Neu5Gc(a2-3)Gal(b1-4)GlcNAc
How it was run: as §1

Neu5Gc(a2-6)GalNAc = target: Neu5Gc(a2-6)GalNAc
How it was run: as §1

B1: NanH (Corynebacterium diphtheriae), C6JSW6 (protein)
chain: MYSSNRTYSRAILGLSAVLTLSFTSLVAPVNAEEPETVVPATAELEGEVAATLPSAETGLLDAAPPKPVARGAAGDLQLPAVNEKEVFEEGRVIRAPEPDQSRCYRIPALVTAKNGDLLLAFDNRYGGGDGAKTWCRDAPYENMKRINRQNMQTDIQLYRSVDNGQSFEDFGYIAQGTADVRELSYTDPALVTDRTTGKIFAFFVRAYDYRVGQSSAGFNEGDVEAEIQKRDVQDTVVVESLDGGQTWGNMRLLSALTAKVSSISTGDTIFDGRGRFVTSGAGIQLQYGEHAGRLIVPISVDIDPKDSAKFINLAIYSDDHGQTWQAGIGTAGGAGFSGDVSKIVELSDGRLMMSSKDNDKPRWVSYSEDQGENWSTPKRKIIAPPQHPEKHNTGINVGLIRAYPNAPENSAAARVLLYSAPIDQRYSHKHTEDGRNNGWVMGSCDDGKTWSFGRQIEKNRFQYSSMTVMSDGNIGMVYESGDFSTGMNLKFAKFNMAWLGADCHSNEALGLTGDIDKEIVEAQEKAAEATKEAQEAAEKVQKLTEELAAARKENDELKNQVKGFKEAVGDLANEAEDLADKVFKLETAVTEAKEKATVAEKAASDAVTQLQKAESIAEEQKAKAESAAAEAQALREKLERLEGSILTVKENPEAEEIADLSSTAKDAADAARRAATDANGALSGQKQDEEKPAMGLMGILKVLAGIIPLVAIIATIFQTFRLPFNIPGMR
In the case of B1, the “glycan array binding signal (z-score)” value [1] is reported as 1.01, the “glycan array binding signal (z-score)” value [2] is reported as 3.22 and the “glycan array binding signal (z-score)” value [3] is reported as 0.001. For the same binder, the “glycan array binding signal (z-score)” value [4] was 1.3, the “glycan array binding signal (z-score)” value [5] was -0.377 and the “glycan array binding signal (z-score)” value [6] was 0.149. The “glycan array binding signal (z-score)” value (Gal(a1-2)Gal) was -1.72, the “glycan array binding signal (z-score)” value (Gal(b1-2)Gal) was 2.93 and the “glycan array binding signal (z-score)” value [7] was 1.05. The “glycan array binding signal (z-score)” value [8] was -1.28, the “glycan array binding signal (z-score)” value [9] was -1.71 and the “glycan array binding signal (z-score)” value [10] was 2.84. For the same binder, the “glycan array binding signal (z-score)” value [11] was -0.787, the “glycan array binding signal (z-score)” value (Gal(b1-4)Gal) was -1.5 and the “glycan array binding signal (z-score)” value [12] was 1.11. For the same binder, the “glycan array binding signal (z-score)” value (Gal3S(b1-4)Glc6S) was -0.269, the “glycan array binding signal (z-score)” value [13] was -0.594 and the “glycan array binding signal (z-score)” value [14] was 0.818. The “glycan array binding signal (z-score)” value (GalNAc(b1-3)Gal) was -1.91, the “glycan array binding signal (z-score)” value [15] was 3.38 and the “glycan array binding signal (z-score)” value (Glc(a1-4)Glc) was -0.111. For the same binder, the “glycan array binding signal (z-score)” value (GlcA(b1-3)Gal) was 2.74, the “glycan array binding signal (z-score)” value [16] was 3.02 and the “glycan array binding signal (z-score)” value [17] was -1.05. The “glycan array binding signal (z-score)” value [18] was 3.97, the “glycan array binding signal (z-score)” value [19] was -0.683 and the “glycan array binding signal (z-score)” value [20] was -0.213. For the same binder, the “glycan array binding signal (z-score)” value [21] was 3.74, the “glycan array binding signal (z-score)” value [22] was -0.263 and the “glycan array binding signal (z-score)” value (Man(a1-3)[Man(a1-6)]Man) was -0.151. The “glycan array binding signal (z-score)” value (Neu5Ac(a2-3)Gal) was 0.353, the “glycan array binding signal (z-score)” value [23] was 1.83 and the “glycan array binding signal (z-score)” value [24] was 0.603. For the same binder, the “glycan array binding signal (z-score)” value [25] was -1.04, the “glycan array binding signal (z-score)” value [26] was 0.122 and the “glycan array binding signal (z-score)” value [27] was -0.077. For the same binder, the “glycan array binding signal (z-score)” value [28] was -0.068 and the “glycan array binding signal (z-score)” value (Neu5Gc(a2-6)GalNAc) was 0.15.
